The results in this text go back to PubChem BioAssay (NCI).

The panel holds about 83,000 compounds, 20% with a hit somewhere; the sample as a whole holds those more often.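 Results are percent growth after 48 hours of single-concentration exposure. 100 means growth as in untreated cells, lower positive values show inhibition; negative values down to -100 show cell death.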 A number with no mark means an inactive call. Activity calls are given as the source filed them. How the source made its calls: active means growth percent below 10; inactive means the rest.

Some test systems named below: NCI-H23 lung; NCI-H226 lung; NCI-H322M lung; HOP-62 NSCLC; NCI-H460 lung; HOP-92 NSCLC; NCI-H522 lung; A549/ATCC NSCLC; 786-0 renal; COLO 205 colon; DU-145 prostate; K-562 leukemia; MALME-3M melanoma; MDA-MB-231 breast; RXF 393 renal; SF-268 CNS; SF-295 CNS; SF-539 CNS; UACC-257 melanoma; M14 melanoma.
Holding throughout (experiment): NCI-60 one-dose screen, 48 h (100 = growth as untreated, 0 = no growth, -100 = all killed)
Conditions in all cases: 10 µM unless noted

As to `CCCCCCCCCCCCCCCCCCNC(=O)[C@H]1CSC(c2cccs2)N1` (stereo not given in full), the growth is 18.9% in the assay on NCI-H23 lung; -77.5% (active) with NCI-H226 lung; 0.224% (active) with NCI-H322M lung; -90.3% (active) in the assay with HOP-62 NSCLC; -78.4% (active) with NCI-H460 lung; 46.3% in the assay with HOP-92 NSCLC. The growth with NCI-H522 lung is 38.6%; with A549/ATCC NSCLC, 8.15% (active); with 786-0 renal, 3.69% (active); in the assay on COLO 205 colon, 80.6%; in the assay with DU-145 prostate, 53.3%; in the assay with K-562 leukemia, -27.7% (active). The growth with MALME-3M melanoma is -78.4% (active); in the assay with MDA-MB-231 breast it was -93.5% (active); in the assay on RXF 393 renal, -90.9% (active); with SF-268 CNS, -65.7% (active); in the assay on SF-295 CNS it was 66.5%; in the assay on SF-539 CNS, -49.6% (active). Moreover, the growth in the assay with UACC-257 melanoma is -17.7% (active); in the assay on M14 melanoma it was -84.8% (active).

Turning to `CCCCCCCC[C@@H](O)CC(=O)N[C@@H](CC(N)=O)C(=O)N[C@@H](CCC(N)=O)C(=O)N[C@@H](CC(=O)c1cc(C)cc(O)c1C(=O)c1c(O)cccc1O)CC(C)C`, the growth is 23.5% with NCI-H23 lung; 89.1% in the assay on NCI-H226 lung; 86.8% in the assay on NCI-H322M lung; 6.71% (active) in the assay on HOP-62 NSCLC; 23.4% with NCI-H460 lung; -17.8% (active) in the assay with HOP-92 NSCLC. Besides, the growth in the assay with NCI-H522 lung is -22.5% (active); with A549/ATCC NSCLC, 60.1%; with 786-0 renal it was 11.6%; in the assay with COLO 205 colon it was 13.5%; with DU-145 prostate, 54%; with K-562 leukemia it was 23.8%. Also, the growth was 51.3% in the assay with MALME-3M melanoma; 12.1% in the assay on MDA-MB-231 breast; -49.5% (active) in the assay on RXF 393 renal; 9.65% (active) in the assay with SF-268 CNS; 21% with SF-295 CNS; -5.78% (active) in the assay on SF-539 CNS. For the same compound, the growth with UACC-257 melanoma was 14.9%; in the assay on M14 melanoma, -12.3% (active).

For the compound `COc1cc2c(c(OC)c1OC)-c1ccc(N)c(=O)cc1[C@@H](NC(C)=O)CC2`, the growth in the assay on NCI-H23 lung is 4.57% (active); in the assay on NCI-H226 lung, 40.1%; in the assay with NCI-H322M lung it was 27.4%; in the assay with HOP-62 NSCLC, 46.1%; with NCI-H460 lung, -2.43% (active); in the assay on HOP-92 NSCLC, 31%. In addition, the growth in the assay on NCI-H522 lung is -34.2% (active); in the assay with A549/ATCC NSCLC, 21.3%; with 786-0 renal, 19.7%; in the assay with COLO 205 colon, -71.8% (active); with DU-145 prostate, -28.8% (active); with K-562 leukemia, 17.3%. Further, the growth in the assay with MALME-3M melanoma was 58.4%; with MDA-MB-231 breast it was -9.55% (active); with RXF 393 renal, -5.16% (active); in the assay on SF-268 CNS, 17.9%; in the assay on SF-295 CNS it was 17.7%; with SF-539 CNS, -14% (active). Besides, the growth in the assay with UACC-257 melanoma was 61.2%; with M14 melanoma, -21.8% (active).

For `O=C(NNC(=O)N1c2ccccc2C=Cc2ccccc21)c1ccccc1`, the growth was 101% with NCI-H23 lung; 113% with NCI-H226 lung; 107% in the assay on NCI-H322M lung; 114% in the assay with HOP-62 NSCLC; 106% with NCI-H460 lung; 103% in the assay on HOP-92 NSCLC. In addition, the growth was 94% with NCI-H522 lung; 103% in the assay on A549/ATCC NSCLC; 103% in the assay with 786-0 renal; 112% in the assay with COLO 205 colon; 107% in the assay with DU-145 prostate; 101% in the assay with K-562 leukemia. In addition, the growth with MALME-3M melanoma was 117%; in the assay on MDA-MB-231 breast, 111%; in the assay on RXF 393 renal, 106%; with SF-268 CNS it was 98.4%; with SF-295 CNS, 95.7%; in the assay on SF-539 CNS, 102%. The growth in the assay with UACC-257 melanoma is 108%; in the assay with M14 melanoma, 110%.

On to `COc1cc(NC(N)=NCCC(C)(C)c2ccc(C(F)(F)F)cc2)ncc1C#N`, for which the growth in the assay on NCI-H23 lung is 6.42% (active); in the assay with NCI-H226 lung, 55.5%; in the assay with NCI-H322M lung it was 36.1%; in the assay on HOP-62 NSCLC it was 54.5%; in the assay with NCI-H460 lung, 6.06% (active); with HOP-92 NSCLC it was -3.76% (active). In addition, the growth in the assay with NCI-H522 lung was 16.8%; in the assay with A549/ATCC NSCLC, 27.2%; in the assay on 786-0 renal, 36%; in the assay with COLO 205 colon, -83.6% (active); with DU-145 prostate it was 39.6%; in the assay with K-562 leukemia, -18.1% (active). The growth in the assay on MALME-3M melanoma was -77.9% (active); in the assay on MDA-MB-231 breast, 26%; in the assay with RXF 393 renal it was 33.4%; in the assay with SF-268 CNS, 44.1%; with SF-295 CNS it was 25.9%; in the assay with SF-539 CNS, 61.1%. The growth in the assay on UACC-257 melanoma was -0.602% (active); in the assay on M14 melanoma, -73.7% (active).

`O=C(Nc1ccc2c(c1)OCCO2)C(=O)c1c[nH]c2ccccc12`: the growth was 24.5% in the assay on NCI-H23 lung; 82.7% with NCI-H226 lung; 54.3% in the assay with NCI-H322M lung; 42.9% in the assay with HOP-62 NSCLC; 8.62% (active) in the assay on NCI-H460 lung; 1.01% (active) in the assay with HOP-92 NSCLC. In addition, the growth in the assay with NCI-H522 lung was -40.4% (active); with A549/ATCC NSCLC, 47.7%; in the assay on 786-0 renal, 59.7%; with COLO 205 colon it was 10.2%; with DU-145 prostate it was 7.38% (active); in the assay on K-562 leukemia, 12.2%. Also, the growth with MALME-3M melanoma was 46.6%; in the assay on MDA-MB-231 breast it was 28.9%; in the assay with RXF 393 renal, 24.3%; in the assay on SF-268 CNS, 46.1%; with SF-295 CNS, 23.8%; in the assay on SF-539 CNS, -6.87% (active). Also, the growth with UACC-257 melanoma is 70.7%; in the assay with M14 melanoma, 19.9%.

In the case of `O=C(c1c[nH]c(=O)c(-c2ccccc2)c1)c1ccccc1O`, the growth in the assay with NCI-H23 lung was 91.7%; in the assay with NCI-H226 lung, 88.7%; in the assay with NCI-H322M lung, 82.7%; with HOP-62 NSCLC it was 86.3%; in the assay with NCI-H460 lung, 96.1%; in the assay with HOP-92 NSCLC, 70.2%. Moreover, the growth in the assay with NCI-H522 lung was 87.2%; with A549/ATCC NSCLC it was 93.5%; with 786-0 renal it was 88.2%; with COLO 205 colon, 98.1%; in the assay on DU-145 prostate, 99.7%; with K-562 leukemia it was 78.4%. Also, the growth with MALME-3M melanoma is 92.5%; in the assay with MDA-MB-231 breast, 98.5%; with RXF 393 renal, 82.1%; in the assay on SF-268 CNS, 91.5%; in the assay on SF-295 CNS, 92.2%; in the assay with SF-539 CNS, 108%. The growth was 85.7% in the assay on UACC-257 melanoma and 105% with M14 melanoma.

`C/C(=C\c1ccc(OCC(=O)O)c(Cl)c1Cl)[N+](=O)[O-]`: the growth in the assay on NCI-H23 lung was 93.2%; in the assay on NCI-H226 lung, 110%; with NCI-H322M lung, 134%; in the assay on HOP-62 NSCLC it was 100%; in the assay with NCI-H460 lung, 110%; in the assay with HOP-92 NSCLC, 104%. For the same compound, the growth in the assay on NCI-H522 lung was 83.4%; in the assay with A549/ATCC NSCLC, 93.8%; in the assay with 786-0 renal it was 117%; in the assay with COLO 205 colon it was 112%; in the assay on DU-145 prostate it was 108%; in the assay on K-562 leukemia it was 88%. Also, the growth was 135% in the assay on MALME-3M melanoma; 113% in the assay on MDA-MB-231 breast; 136% with RXF 393 renal; 95.2% with SF-268 CNS; 116% in the assay on SF-295 CNS; 103% with SF-539 CNS. The growth in the assay on UACC-257 melanoma was 90.4%; in the assay with M14 melanoma, 102%.
